The record followed here is PubChem BioAssay (NCATS).

SMILES strings stand for the structures. Results filed as inconclusive are left out. Where a call stands in place of a potency, no number is given. Calls of active or inactive are those of the source. Calls come from the whole dose curve; as a rule, active = well fitted inhibition curve with a large enough effect; inconclusive = small, poorly fitted or top-dose-only effect; inactive = flat fitted curve, though single readings scatter.

The experiment is described as follows: qHTS to identify inhibitors of the type 1 interferon - major histocompatibility complex class I in skeletal muscle: primary screen against the NCATS Pharmaceutical Collection (AID 1347407).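 Note: luminescence of HiBiT knocked into endogenous HLA-B as interferon-induced MHC class I level.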 Conditions: human skeletal muscle cells, IFN-b-induced MHC-I HiBiT luminescence, 24 h; series mostly up to 45.9 µM. The essentials: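 Cells were seeded with 4 ng/ml IFN-beta, incubated 1 h, then dosed with compounds over eight 1:5 steps up to 46 uM final. After 24 h at 37 C, HiBiT lytic reagent was added and luminescence read after 10 min lysis in the dark.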
In the case of `CC[n+]1c(-c2ccccc2)c2cc(N)ccc2c2ccc(N)cc21`, the Potency entry was “inactive”. With `CN1C(=O)[C@@H](NC(=O)c2cc3ccccc3[nH]2)N=C(c2ccccc2)c2ccccc21` the entry was “inactive”; with `CCCOC(=O)Cc1ccc(OCC(=O)N(CC)CC)c(OC)c1`, “inactive”. To `CCOC(C(=O)OCCN(C)C)(c1ccccc1)c1ccccc1` belongs “inactive”.

For the compound `ClCCCN1CCN(c2cccc(Cl)c2)CC1`, the Potency entry is “inactive”. With `CC(C)NCC(O)c1ccc(N)c(C#N)c1` (centres undefined) the entry was “inactive”. With `COc1ccc2c(C(=O)c3ccc(Cl)cc3)c(C)n(CC(=O)O)c2c1` the entry was “inactive”; with `NCc1cccnc1`, “inactive”; with `Clc1ccc(CO/N=C(\Cn2ccnc2)c2ccc(Cl)cc2Cl)c(Cl)c1`, “inactive”.

Consider `O=C(CBr)Nc1ccc(Cl)cc1C(=O)c1ccccc1F`, for which the Potency entry is “inactive”.

`CCN(Cc1ccc(Cl)nc1)/C(=C/[N+](=O)[O-])NC`: the Potency entry was “inactive”. With `O=C1NCN(c2ccccc2)C12CCN(CCCOc1ccc(F)cc1)CC2`, the Potency result was “inactive”. Take `OC(O)C(Cl)(Cl)Cl`: the Potency result is “inactive”.

With `CCc1ccc(C2CCNCC2)cc1`, the Potency entry was “inactive”. To `CCC(=O)OC1(c2ccccc2)CCN(C)CC1` belongs “inactive”; to `O=C(N[C@@H]1N=C(c2ccccc2F)c2cccc3c2N(CC3)C1=O)c1cc2ccccc2[nH]1`, “inactive”; to `COc1cc(N)c(Cl)cc1C(=O)NC1CN2CCC1CC2` (centres undefined), “inactive”. To `Cc1nnc2n1-c1sc(CCc3ccc(CC(C)C)cc3)cc1C(c1ccccc1Cl)=NC2C` (centres undefined) belongs “inactive”; to `C[N+](C)(C)CCOC(=O)C(O)(c1ccccc1)c1ccccc1`, “inactive”; to `CNC(=O)NC(O)C(Cl)(Cl)Cl` (centres undefined), “inactive”. With `COc1cc(CC#N)cc(OC)c1OC` the entry was “inactive”; with `Oc1ccc([C@H]2CNCc3c2ccc(O)c3O)cc1O`, “inactive”. For `CCS(=O)(=O)C(C)(C)S(=O)(=O)CC`, the Potency entry was “inactive”.

Turning to `C[C@@H]1CN(C2CCC(C#N)(c3ccc(F)cc3)CC2)CC[C@]1(C(=O)O)c1ccccc1` (some centres undefined), the Potency result was “inactive”. With `CCN1CCCC1CNC(=O)C(O)(c1ccccc1)c1ccccc1` (centres undefined) the entry was “inactive”; with `CC[C@H](O)C(C[C@H](C)N(C)C)(c1ccccc1)c1ccccc1`, “inactive”; with `Oc1c(Br)cc(Br)cc1Br`, “inactive”. For `CC(CC(C(N)=O)(c1ccccc1)c1ccccc1)N(C)C` (centres undefined), the Potency entry was “inactive”.

Take `Cc1nc2ccccc2c(=O)n1-c1ccccc1Cl`: the Potency result was “inactive”.
